MCF10A rereplic – A quantitative high throughput screen for small molecules that induce DNA re-replication in MCF 10a normal breast cells; MCF 10A DNA re-replication, Hoechst nuclear intensity, 48 h; Potency, µM (titrated, usually from 46.1 µM), hits mostly activators; hit rate 2.9% among 350,000; AID 624296, 2012; further: nearly all actives have a fitted effect of over 50% in size
KB-V1 MDR tox – qHTS assay for MDR1-selective chemotherapeutics: Primary screen using the drug-selected MDR subline cells KB-V1; KB-V1 MDR cells viability, CellTiter-Glo, 72 h; Potency, µM (titrated, usually from 46.1 µM), hits mostly cytotoxic; hit rate 3.4% among 400,000; AID 1347076, 2019; further: nearly all actives have a fitted effect of over 60% in size
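Cytotoxicity toward P-gp-expressing KB-V1 cells was determined as loss of CellTiter-Glo luminescence after 72 h at 37 degrees C. Compounds were tested in quantitative HTS format across a concentration range, with curves fitted to normalized data.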
SW480 rereplic – A quantitative high throughput screen for small molecules that induce DNA re-replication in SW480 colon adenocarcinoma cells; SW480 DNA re-replication, Hoechst DNA content imaging, 48 h; Potency, µM (titrated, usually from 46.1 µM), usual class: activators; hit rate 1.8% among 340,000; further: nearly all actives have a fitted effect of over 55% in size
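Cells (250 per well) received 23 nL compound or DMSO by pin tool and were kept 48 hr at 37 C, 5% CO2. Nuclei were then stained with Hoechst for 40 min and scanned for DNA content.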
KCNH2 3.1 inh – qHTS for Inhibitors of KCHN2 3.1: Mutant qHTS | U2OS KCNH2 3.1, thallium flux FluxOr; stronger effect = lower value | AID 720553, 2013 | Potassium voltage-gated channel subfamily H member 2, brain isoform KCNH2 3.1 (human) | hit rate 0.95% among 340,000 | activity change, % (tested at about 1.8 µM);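 active means maximum activity change below -70%; inconclusive means maximum activity change from -70% to -50%; inactive means maximum activity change above -50%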;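 further: thallium influx rate constant from kinetic fluorescence after stimulation buffer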
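Thallium flux via FluxOr fluorescence (Red40 quencher, 45 min loading) in U2OS cells virally expressing the KCNH2 3.1 isoform (1.77 x 10^8 /mL virus, overnight at 37 C). Rate constants from 2-min kinetic reads post-stimulation, normalised to positive and negative controls.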
hERG WT inh – qHTS for Inhibitors of KCHN2 3.1: Wildtype qHTS; Voltage-gated inwardly rectifying potassium channel KCNH2 (Homo sapiens), Q12809; U2OS, BacMam KCNH2, thallium flux FluxOr; stronger effect = lower value; activity change, % at 1.84 µM; hit rate 0.37% among 340,000; AID 720551, 2013;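 active means maximum activity change below -70%; inconclusive means maximum activity change between -70% and -50%; inactive means maximum activity change above -50%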
Target sequence (Q12809 whole entry, looked up): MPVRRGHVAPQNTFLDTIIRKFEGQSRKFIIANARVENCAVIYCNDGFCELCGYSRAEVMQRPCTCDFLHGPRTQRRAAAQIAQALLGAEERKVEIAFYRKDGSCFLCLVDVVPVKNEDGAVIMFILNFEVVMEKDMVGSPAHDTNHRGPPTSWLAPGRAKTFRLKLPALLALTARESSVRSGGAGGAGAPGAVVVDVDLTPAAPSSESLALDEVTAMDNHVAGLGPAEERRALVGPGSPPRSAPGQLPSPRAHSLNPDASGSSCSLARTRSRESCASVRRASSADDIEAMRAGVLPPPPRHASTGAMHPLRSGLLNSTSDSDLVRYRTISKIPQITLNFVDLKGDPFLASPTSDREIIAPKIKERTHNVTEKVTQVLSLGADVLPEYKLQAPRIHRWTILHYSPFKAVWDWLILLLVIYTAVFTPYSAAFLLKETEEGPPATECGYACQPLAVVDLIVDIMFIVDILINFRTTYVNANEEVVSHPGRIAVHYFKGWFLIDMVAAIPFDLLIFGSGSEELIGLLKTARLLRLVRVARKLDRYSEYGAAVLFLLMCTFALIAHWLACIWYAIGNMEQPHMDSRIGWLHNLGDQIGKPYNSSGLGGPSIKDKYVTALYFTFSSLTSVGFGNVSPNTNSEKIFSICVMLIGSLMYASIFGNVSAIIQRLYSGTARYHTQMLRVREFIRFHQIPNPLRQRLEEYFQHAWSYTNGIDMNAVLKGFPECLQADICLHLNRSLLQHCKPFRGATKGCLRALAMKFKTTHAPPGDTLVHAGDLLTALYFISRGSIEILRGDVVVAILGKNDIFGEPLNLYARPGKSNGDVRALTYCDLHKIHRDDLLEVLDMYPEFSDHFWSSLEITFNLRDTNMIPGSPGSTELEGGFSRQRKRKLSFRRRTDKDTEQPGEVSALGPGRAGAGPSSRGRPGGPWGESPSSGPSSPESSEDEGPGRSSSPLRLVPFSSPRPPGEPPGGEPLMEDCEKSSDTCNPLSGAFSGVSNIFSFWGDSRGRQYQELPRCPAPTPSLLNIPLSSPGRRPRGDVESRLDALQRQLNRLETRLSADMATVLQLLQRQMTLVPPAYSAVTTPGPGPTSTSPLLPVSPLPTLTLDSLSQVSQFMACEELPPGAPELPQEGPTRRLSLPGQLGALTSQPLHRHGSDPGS
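U2OS cells transduced with wild-type KCNH2 virus are loaded with FluxOr dye for 45 min, and thallium flux is measured in kinetic reads before and after stimulation buffer. Rate constants are normalized to DMSO controls.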
KB-3-1 tox – qHTS assay for MDR1-selective chemotherapeutics: Primary screen using the parental adenocarcinoma cell KB-3-1; KB-3-1 viability, CellTiter-Glo ATP luminescence, 72 h; hit rate 1.4% among 400,000; Potency, µM (titrated, usually from 46.1 µM), most hits filed as cytotoxic; further: nearly all actives have a fitted effect of over 60% in size
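Parental KB-3-1 adenocarcinoma cells in phenol-red-free DMEM with 10% FBS were pin-treated with compounds at several concentrations, incubated 72 h at 37 °C, and viability read by CellTiter-Glo luminescence; concentration-effect curves were fitted after normalization.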
Numbers stand for hits; . = inactive; ? = inconclusive; / = no result shown; [ ] = dose if it differs, or a comment. In the library only some 7.6% were active in any assay of this set; here they are far more common. Unless noted, the call rests on the fitted dose curve; in most records, active means well fitted curve in the direction sought with a large enough effect; inconclusive means small, poorly fitted or top-dose-only effect, or another doubt; inactive means no such curve, though single readings can be large; an effect the other way counts as inactive or inconclusive.

SMILES	MCF10A rereplic	KB-V1 MDR tox	SW480 rereplic	KCNH2 3.1 inh	hERG WT inh	KB-3-1 tox
COc1cc(/C=N/NC(=O)/C(=C/c2ccccc2)CCO)ccc1O	.	.	?	.	.	.
Nc1c(C(=O)N2CCOCC2)sc2nc3c(cc12)CCCC3	.	.	.	.	.	.
Cn1c(N2CCN(S(=O)(=O)c3ccc(F)cc3)CC2)nc2ccccc21	.	?	.	.	.	.
C=CCN(CC=C)C(=S)NC(=O)c1ccc(-c2ccccc2)cc1	?	5.8µM	.	.	.	?
Cc1sc2nc(-c3cccnc3)nc(Cl)c2c1-c1ccccc1	21µM	13µM	.	.	.	.
CN(C)CCn1nnc2c(=O)oc3ccccc3c21	.	.	.	/	.	.
O=C(Cn1nc(-c2nn(CC(=O)c3ccccc3)c3[n+]2CCCCC3)[n+]2c1CCCCC2)c1ccccc1	.	?	.	.	.	.
O=C(c1ccccc1F)N1CCN(c2ccc([N+](=O)[O-])c3cccnc23)CC1	.	?	.	.	-243	.
Cc1nnc(SCC(=O)NC2CC2)n1-c1ccccc1	.	.	.	.	.	.
O=S(=O)(c1ccc(Cl)cc1)N1CCCC(c2nc(-c3ccc(F)cc3)no2)C1 (stereo unspecified)	.	.	.[9.22 µM]	.	.	.
Cc1nnc(N2CCC(C(=O)NCCc3ccccc3Cl)CC2)c2nn(-c3ccccc3)c(C)c12	/	?	/	/	/	.
N#Cc1cc2ccncc2c2ccccc12	/	.	/	.	.	?
CCCOc1nc2c(c(=O)n(C)c(=O)n2C)n1Cc1cccc2ccccc12	.	5.8µM	.	.	.	.
O=[N+]([O-])c1cc(/C=N/Nc2nc3ccccc3[nH]2)c(O)cc1O	3.3µM	.	?	.	.	.
Cc1ccc(Nc2nc(CSc3nnc(-c4ccccc4)n3C)cs2)cc1	?	.	.	.	.	?
Cc1ccccc1-n1nc2c(c1NC(=O)c1ccco1)CS(=O)(=O)C2	.	.	.	.	.	.
COc1cc(C(=O)NC(=S)N(CCc2ccccc2)CCc2ccccc2)cc(OC)c1OC	?	2.31µM	?	.	.	?
CN(C)CCCOC(=O)N1c2ccccc2C=Cc2ccccc21	.	.	.	.	.	25.9µM
COc1ccc(C)cc1N(C(=O)CNC(=O)c1ccco1)C(C(=O)NCC1CCCO1)c1ccccc1 (stereo unspecified)	.	.	.	.	.	.
CCn1ccnc1CN(C)C(=O)CCc1nnc(CCC2CCCCC2)o1	.	.	?	.	.	.
COc1ccc2cc(C#N)c(SCC(=O)N3CCCC3)nc2c1	.	?	.[9.22 µM]	.	.	?
COc1ccc(-c2csc(NC(=O)c3cc(C)on3)c2C#N)cc1OC	?	16µM	.	.	.	.
CC1CC(C)CN(C(=O)COC(=O)COc2ccccc2C#N)C1 (stereo unspecified)	.	?	.	.	.	.
O=[N+]([O-])c1ccccc1C=NNC(=S)NN=Cc1ccccc1[N+](=O)[O-]	18µM	?	21µM	.	.	?
CCc1cccc(NS(=O)(=O)c2ccc3c(c2)CC(C)N3C(=O)C2CC2)c1 (stereo unspecified)	/	13µM	/	/	/	?
COc1cc(C(=O)NCC(=O)N2CCN(S(=O)(=O)c3cc(C)ccc3C)CC2)cc(OC)c1OC	?	?	8.2µM	.	.	3.3µM
COc1ccc(C2(CNC(=O)C(=O)Nc3ccc(C)c(Cl)c3)CCCC2)cc1OC	/	.	/	/	/	.
